From PubChem BioAssay (NCI)
About 83,000 compounds went through this panel and 20% of them were active in at least one assay; those are over-represented in the sample as a whole.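 Step 1: grow cells in 96-well plates. Step 2: add test compound at a single concentration. Step 3: incubate 48 h. Step 4: record percent growth.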 Activity calls are given as the source filed them.

System: LOX IMVI melanoma
Assay: NCI-60 one-dose screen, 48 h (100 = growth as untreated, 0 = no growth, -100 = all killed)
Conditions: 10 µM
Procedure: Growth inhibition of the LOX IMVI human tumor cell line is measured as a screen for anti-cancer activity. Cells are grown in 96 well plates and exposed to the test compound for 48 hours. Compounds are tested at a single concentration, which is 10^-5 M for most compounds. The reported endpoint is percent growth (GI% or GIPRCNT), where numbers from 0 - 100% represent growth inhibition, and numbers from -100% - 0 represent cell death. For example, a value of 40 represents 60% growth inhibition. A value of 0 means no net growth occurred over the course of the experiment. A value of -40 indicates 40% of cells at the beginning of the experiment died by the end of the experiment. A value of -100 means all cells are dead at the end of the experiment.
NCI-60 Human Tumor Cell Lines Screen was performed using the standard one-dose NCI protocol, which is described in more detail at https://dtp.cancer.gov/discovery_development/nci-60/default.htm.
Compounds with GIPRCNT values below 10 were considered active. Activity score was based on GIPRCNT using the following formula: […]
Score is 0 for GIPRCNT values of 100 or above, 50 for GIPRCNT values of 0, and 100 for GIPRCNT values of -100.

Compound	growth
COc1ccc(C(=O)Nc2ccc(-c3ccc4c(c3)NC(=O)/C4=C\c3ccc[nH]3)cc2)cc1	5.2% (active)
COC[C@@H](CC(C)C)N=C1NC(=O)/C(=C/c2ccc3ncsc3c2)N1	0.514% (active)
CCN1CCN(c2ccc(NC(=O)Nc3ccc4c(c3F)CCN4c3ccnc(C(=O)NC)c3)cc2C(F)(F)F)CC1	-99.9% (active)
O=C(NO)c1ccc(CNC(=O)[C@H]2Cc3c([nH]c4ccccc34)[C@H](c3ccccc3)N2)cc1	19.6% (inactive)
Cc1ccc(/C=C/C(=O)c2ccc(NC(=O)CSc3nnc(-c4c[nH]c5ccccc45)n3-c3ccccc3)cc2)c(C)c1	13.3% (inactive)
COc1cc(C2CC(c3ccc(C)cc3)=Nc3c(N)nc(N)nc3N2)ccc1Oc1nc(Nc2ccc(F)cc2)nc(N(C)C)n1 (stereo not given)	-77.8% (active)
CCCCOc1ccc(Nc2nc3ccccc3nc2Nc2ccc(OCCCC)cc2)cc1	102% (inactive)
COc1cc(NC(=O)c2cc(-c3ccc(F)cc3F)ccc2O)cc(OC)c1OC	55.3% (inactive)
O=C1Nc2ccc(F)cc2/C1=C/c1cccc(OCc2ccccc2)c1	-79.5% (active)
COc1ccc(C(=O)Nc2sc3c(c2C#N)CCC(=O)C3)cc1C(F)(F)F	-15% (active)
CC(C)(C)c1ccc(NCc2cn(-c3ccc(C(=O)O)cc3)nc2-c2ccc(C#N)cc2)cc1	23.5% (inactive)
O=C1Nc2cc(-c3ccc(NC(=O)c4cccc([N+](=O)[O-])c4)cc3)ccc2/C1=C/c1ccc[nH]1	86.9% (inactive)
N#C/C(=C\c1ccc(N(c2ccccc2)c2ccccc2)cc1)C(N)=O	79% (inactive)
COc1ccc2nc(Cl)c(-c3cc(-c4ccccc4)nc(=O)[nH]3)cc2c1	-46.4% (active)
O=C(Cn1cc(CSc2nnc3oc4ccccc4n23)nn1)Nc1cccc(Cl)c1	58.3% (inactive)
Cc1ccc2nc(COc3ccc(C(=O)NNC(=S)NCCc4ccccc4)cc3)[nH]c2c1	79.9% (inactive)
COc1ccc(-c2nc(S(=O)(=O)c3ccc(C)cc3)c(S(C)(=O)=O)o2)cc1	-89.1% (active)
CC1(c2ccccc2)NC(=O)N(CC(=O)Nc2ccc(C(=O)/C=C/c3ccccc3)cc2)C1=O (stereo not given)	-72% (active)
COC(=O)C[C@](O)(CCCC(C)(C)O)C(=O)O[C@H]1C(OC)=C[C@@]23CCC(=O)N2CCc2cc4c(cc2[C@@H]13)OCO4	78% (inactive)
COc1ccc([C@H]2C(C(=O)c3ccc(Cl)cc3)C3(N[C@@H]2c2ccccc2)C(=O)Nc2ccc(Cl)cc23)cc1 (stereo not given in full)	-100% (active)

Compound	growth
Cc1ccc(-c2nc(Nc3ccccc3C(=O)O)c3ccccc3n2)cc1	8.57% (active)
Nc1nc(Nc2ccc(Cl)cc2)n(Cc2cccc(Br)c2)n1	-84.6% (active)
C#Cc1ccc(S(=O)(=O)Nc2cccc(-c3csc(NC(C)=O)n3)c2)cc1	54.6% (inactive)
CCN(CC)CCOc1ccc(C(=C(C)c2ccccc2)c2ccc(OCCN(CC)CC)cc2)cc1	-98.8% (active)
O=C(N/N=C/c1ccc(-c2cccc([N+](=O)[O-])c2)o1)c1[nH]c2ccc(Br)cc2c1-c1ccccc1	7.19% (active)
O=C1NC(=NC23CC4CC(CC(C4)C2)C3)N/C1=C\c1ccc2ncccc2n1	-42.6% (active)
O=C(Cc1ccc2c(c1)CN(C1CCC(=O)NC1=O)C2=O)NCc1cccc2ccccc12 (stereo not given)	-48.3% (active)
Cc1ccc(-c2cc(-c3cc4ccccc4nc3Cl)[nH]c(=S)n2)cc1	53.6% (inactive)
CC(=O)c1ccc(Nc2nc(SCCC(C)C)nc(-c3ccc(F)cc3)c2C#N)cc1	5.44% (active)
CN1C(=O)N(C)C2SC(N/N=C/c3cccs3)=NC21 (stereo not given)	28.7% (inactive)
N#Cc1c(NC(=O)c2ccc(C(F)(F)F)cc2)sc2c1CCC(=O)C2	-86.8% (active)
CN(CCO)c1oc(-c2ccccc2)nc1[P+](c1ccccc1)(c1ccccc1)c1ccccc1	-67.2% (active)
CN1CCN(c2ccc(C(=O)/C=C/c3cc(Br)ccc3F)cc2)CC1	-91.8% (active)
CC(=O)C1=C(C)NC(SCC(=O)Nc2ccc(S(=O)(=O)Nc3cc(C)on3)cc2)=NC1c1ccccc1 (stereo not given)	92.8% (inactive)
N#Cc1c(-c2ccc(Cl)cc2)cc(-c2ccccc2)nc1OCc1ccccc1	65.7% (inactive)
CC1(C)CC[C@]2(C(=O)O)CC[C@]3(C)C(=CC[C@@H]4[C@@]5(C)C/C(=C/c6ccncc6)[C@H](O)C(C)(C)[C@@H]5CC[C@]43C)[C@@H]2C1	28.7% (inactive)
CC1(c2ccccc2)NC(=O)N(CC(=O)Nc2ccc(C(=O)/C=C/c3ccc(Br)cc3)cc2)C1=O (stereo not given)	-49.1% (active)
O=C1Nc2ccc(Cl)cc2/C1=C/c1cccc(OCc2ccccn2)c1	-89.9% (active)
O=C1Nc2ccc(Cl)cc2/C1=C/c1cccc(OCc2ccccc2)c1	1.77% (active)
Cc1ccc(/C=C/C(=O)c2ccc(S(=O)(=O)NCCNc3nc(Nc4ccc(F)cc4)nc(N(C)C)n3)cc2)cc1	-100% (active)
